Records with an inconclusive call do not appear. Activity calls are given as the source filed them. The calls were made as follows, unless noted: active = hit-call score of the fitted dose curve at least 0.9, where 1 is the maximum; inactive = score below 0.9.
Experiments:
[1] = CCTE_Mundy_HCI_Cortical_Synap_Neur_Matur_NeuriteSpotCountPerNeuron: CCTE's Synaptogenesis and Neurite Maturation Assay in rat cortical cells for Neurite Spot Count per Neuron Count, Mundy Lab (AID 2284215)
In short: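 Developing rat cortical neurons, with glia suppressed by AraC, are exposed to chemicals from DIV 7 to DIV 12. Automated fluorescence imaging of MAP2-labelled neurites and synaptophysin puncta yields a count per neuron, normalised against DMSO wells.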

[2] = CCTE_Mundy_HCI_Cortical_Synap_Neur_Matur_SynapseCount: CCTE's Synaptogenesis and Neurite Maturation Assay in rat cortical cells for Synapse Count, Mundy Lab (AID 2284218)
In short: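 Cells were plated, allowed 2 hr to attach, treated with AraC at DIV 5, then exposed to chemicals from DIV 7 until DIV 12. After fixation and MAP2/synaptophysin immunolabelling, synapses per neuron were quantified by automated imaging against DMSO.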

[3] = CCTE_Mundy_HCI_Cortical_Synap_Neur_Matur_NeuriteCount: CCTE's Synaptogenesis and Neurite Maturation Assay in rat cortical cells for Neurite Count, Mundy Lab (AID 2284222);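 also: exposure from day 7 to day 12 in vitro with readout at day 12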
In short: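 Primary rat cortical cells were plated, treated with AraC at DIV 5, then exposed to chemicals from DIV 7 through DIV 12. After fixation and immunostaining for MAP2 and synaptophysin, imaging quantified neurites, with DMSO as the negative control.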

[4] = CCTE_Mundy_HCI_Cortical_Synap_Neur_Matur_CellBodySpotCount: CCTE's Synaptogenesis and Neurite Maturation Assay in rat cortical cells for Cell Body Spot Count, Mundy Lab (AID 2284223)
In short: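 Chemicals were applied to AraC-treated rat primary cortical cells at DIV 7 and measured at DIV 12. Fixed cells were labelled for MAP2, synaptophysin and nuclei, and high-content imaging gave cell body synaptophysin spot counts per neuron relative to DMSO.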

[5] = CCTE_Mundy_HCI_hNP1_Pro_ResponderAvgInten: CCTE's Proliferation Assay in human neuroprogenitor cells, Mundy Lab (AID 2284224; active = hit-call score of the fitted dose curve at least 0.9, where 1 is the maximum)
In short: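 Proliferation was scored as BrdU labelling intensity in human neural progenitors derived from WA09 embryonic cells, measured 26.25 hours after chemical dosing. Activity was fitted relative to DMSO.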

[6] = UKN2_HCS_IMR90_cell_viability: Viability Assessment in the University of Konstanz (UKN) Leist Lab Neural Crest Cell Migration Assay in human induced IMR90 Pluripotent Stem Cells (UKN2) (AID 2284233);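 also: cells exposed to compound for 24 h after a 24 h migration phase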
In short: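 After calcein-AM/Hoechst staining, viability is quantified by high-content fluorescence imaging, relative to DMSO, in iPSC (IMR90)-derived neural crest cells. Exposure lasts 24 h, starting after a 24 h migration period on PLO/laminin/fibronectin coating.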

[7] = CCTE_Mundy_HCI_Cortical_NOG_NeuronCount: CCTE's Neurite Outgrowth Assay in rat cortical cells for Neuron Count, Mundy Lab (AID 2284236; active = hit-call score of the fitted dose curve at least 0.9, where 1 is the maximum;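 also: neurons counted by imaging betaIII-tubulin and Hoechst stained cortical cells; cells exposed to compound for about 48 hours before fixation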)
In short: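 Read-out: neuron number by high-content imaging of betaIII-tubulin (Alexa Fluor-488) and Hoechst-labelled rat primary cortical cells.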

[8] = CCTE_Mundy_HCI_Cortical_NOG_BPCount: CCTE's Neurite Outgrowth Assay in rat cortical cells for Branch Point Count, Mundy Lab (AID 2284237);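 also: branch points counted about two days after chemical exposure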
In short: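 Measured 50.33 h after dosing, this morphology endpoint uses rat primary cortical cultures labelled for betaIII-tubulin. Branch points are quantified by high-content imaging, with DMSO as negative control and baseline.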

[9] = CCTE_Mundy_HCI_hNP1_Casp3_7: CCTE's Caspase-Glo 3/7 Assay in human neuroprogenitor cells for Apoptosis, Mundy Lab (AID 2284240)
In short: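 Apoptosis is scored by activated caspase-3/7 luminescence in WA09-derived neural progenitor cells, measured 26.5 h after chemical dosing. Values represent gain of signal relative to DMSO vehicle.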

[10] = CCTE_Mundy_HCI_hNP1_CellTiter: CCTE's Cell Titer-Glo 2 Assay in human neuroprogenitor cells for Viability, Mundy Lab (AID 2284241; active = hit-call score of the fitted dose curve at least 0.9, where 1 is the maximum)
In short: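 Human neural progenitor cells (hNP1, WA09-derived) were plated on poly-L-ornithine/laminin and grown 40 to 44 hours at 37 °C, 5% CO2 before chemical addition. Twenty-four hours later, ATP was measured by CellTiter-Glo luminescence; loss of signal versus DMSO indicates reduced viability.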

[11] = CCTE_Mundy_HCI_Cortical_Synap_Neur_Matur_NeuronCount: CCTE's Synaptogenesis and Neurite Maturation Assay in rat cortical cells for Neuron Count, Mundy Lab (AID 2284242; active = hit-call score of the fitted dose curve at least 0.9, where 1 is the maximum;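 also: neuron number from Hoechst nuclei and MAP2 staining by high-content imaging; hits reduce neuron count versus DMSO baseline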)
In short: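 Cortical cells from rat are plated, treated with AraC at DIV 5, and exposed to test chemicals with a media change at DIV 7. At DIV 12 they are fixed and immunostained (MAP2, synaptophysin), and imaged neuron counts are compared against DMSO controls.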

[12] = IUF_NPC2c_oligodendrocyte_migration_120hr: Leibniz Research Institute for Environmental Medicine (IUF) 120-hour Neural Progenitor Cell Migration Assay for Oligodendrocyte Migration (NPC2c) (AID 2284297);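 also: O4-positive oligodendrocyte migration distance divided by radial glia migration distance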
In short: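 Using fetal brain neural progenitor spheres differentiating in N2 medium at 37C, compounds were present for 120 h. Oligodendrocyte migration distance, normalized to radial glia migration, was measured from imaged O4 staining.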

[13] = IUF_NPC2a_radial_glia_migration_120hr: Leibniz Research Institute for Environmental Medicine (IUF) 120-hour Neural Progenitor Cell Migration Assay for Radial Glia Migration (NPC2a) (AID 2284298)
In short: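 Exposure of 0.3 mm primary hNPC spheres runs day 0 to 120 h with a half-volume medium change at day 3. Fixed cells get Hoechst staining; high-content analysis of nuclear positions yields radial glia migration distance per well, compared against DMSO controls.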

[14] = IUF_NPC2a_radial_glia_migration_72hr: Leibniz Research Institute for Environmental Medicine (IUF) 72-hour Neural Progenitor Cell Migration Assay for Radial Glia Migration (NPC2a) (AID 2284299)
In short: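 Single 0.3 mm neurospheres were plated per well in N2 differentiation medium and exposed from the start of differentiation. After 72 hours, brightfield images were taken and radial glia migration from the sphere core edge was measured manually in four directions, averaged per well.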

[15] = IUF_NPC2b_neuronal_migration_120hr: Leibniz Research Institute for Environmental Medicine (IUF) 120-hour Neural Progenitor Cell Migration Assay for Neuron Migration (NPC2b) (AID 2284300)
In short: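 Fetal human NPC spheres migrate on PDL/laminin during 120 h compound treatment; neuronal migration distance, glia-normalized, scored versus DMSO control.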

[16] = IUF_NPC3_neuronal_differentiation_120hr: Leibniz Research Institute for Environmental Medicine (IUF) 120-hour Neuronal Differentiation Assay (NPC3) (AID 2284301)
In short: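 Value is percent TUBB3-positive neurons among Hoechst-stained nuclei in the migration area, scored by trained CNN after 120 h differentiation. Primary hNPC spheres on poly-D-lysine/laminin, N2 medium, continuous dosing from day 0, half-refeed day 3; DMSO reference.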

[17] = IUF_NPC4_neurite_length_120hr: Leibniz Research Institute for Environmental Medicine (IUF) 120-hour Neuronal Morphology Assay for Neurite Length (NPC4) (AID 2284302)
In short: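 Neurite length, the mean in um across TUBB3-stained neurons, is derived by skeletonization of high-content images after 120 h differentiation. Compound exposure, 7 concentrations plus solvent control, ran from plating of hNPC spheres on poly-D-lysine/laminin, with medium half-replaced on day 3.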

[18] = IUF_NPC5_oligodendrocyte_differentiation_120hr: Leibniz Research Institute for Environmental Medicine (IUF) 120-hour Oligodendrocyte Differentiation Assay (NPC5) (AID 2284304; active = hit-call score of the fitted dose curve at least 0.9, where 1 is the maximum;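 also: primary human fetal neural progenitor spheres plated to migrate and differentiate; share of O4-positive cells among Hoechst nuclei found by CNN image analysis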)
In short: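 After plating on poly-D-lysine/laminin, fetal-derived hNPC spheres differentiated for 120 h at 37C in compound-containing N2 medium, refreshed by half on day 3. O4 immunostaining over Hoechst nuclei in the migration zone gave oligodendrocyte percentage relative to DMSO.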

[19] = IUF_NPC4_neurite_area_120hr: Leibniz Research Institute for Environmental Medicine (IUF) 120-hour Neuronal Morphology Assay for Neurite Area (NPC4) (AID 2284305; active = hit-call score of the fitted dose curve at least 0.9, where 1 is the maximum)
In short: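 Neurite area (pixels, nuclei excluded) of TUBB3-positive neurons from hNPC spheres differentiating 5 days under continuous exposure at 37 C, 5% CO2. High-content imaging; loss of signal versus DMSO control across 7 concentrations.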

[20] = IUF_NPC2-5_cytotoxicity_72hr: Cytotoxicity Assessment at 72 hours in the Leibniz Research Institute for Environmental Medicine (IUF) Neural Progenitor Cell Migration and Differentiation Assay for Cytotoxicity (NPC2-5) (AID 2284306; active = hit-call score of the fitted dose curve at least 0.9, where 1 is the maximum;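 also: LDH release into supernatant measured by resorufin fluorescence marking membrane damage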)
In short: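 Membrane-integrity cytotoxicity at 72 h, read as LDH-driven resorufin fluorescence in supernatant. hNPC spheres from fetal cortex differentiate on coated plates in N2 medium, 37C, 5% CO2; seven serial compound concentrations plus solvent control (DMSO ≤0.1%).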

[21] = IUF_NPC2-5_cytotoxicity_120hr: Cytotoxicity Assessment at 120 hours in the Leibniz Research Institute for Environmental Medicine (IUF) Neural Progenitor Cell Migration and Differentiation Assay (NPC2-5) (AID 2284307; active = hit-call score of the fitted dose curve at least 0.9, where 1 is the maximum)
In short: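 Membrane-integrity loss is quantified by LDH in supernatant after five days of exposure of migrating, differentiating human fetal NPC spheres; seven serially diluted concentrations are tested with DMSO kept at or below 0.1%.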

[22] = IUF_NPC2-5_cell_number_120hr: Cell Number Assessment at 120 hours in the Leibniz Research Institute for Environmental Medicine (IUF) Neural Progenitor Cell Migration and Differentiation Assay (NPC2-5) (AID 2284308);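 also: count of Hoechst-stained nuclei in migration zone around plated human neural progenitor spheres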
In short: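 Seven-point serial dilutions plus solvent control were applied to plated 0.3 mm hNPC spheres at differentiation start, with medium half-replaced at day 3. Nuclei positive for Hoechst in the migration zone were enumerated at 120 h.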

[23] = IUF_NPC2-5_viability_120hr: Viability Assessment at 120 hours in the Leibniz Research Institute for Environmental Medicine (IUF) Neural Progenitor Cell Migration and Differentiation Assay (NPC2-5) (AID 2284312)
In short: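 Alamar blue resorufin fluorescence read after 5 days of differentiation, with compound present from day 0 and replenished at day 3. Primary hNPC spheres on laminin-coated plates, 37C; seven concentrations plus solvent control, fitted against DMSO.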

[24] = CCTE_Mundy_HCI_iCellGluta_NOG_NeuriteLength: CCTE's Neurite Outgrowth Assay in iCellGluta cells for Neurite Length, Mundy Lab (AID 2284318; active = hit-call score of the fitted dose curve at least 0.9, where 1 is the maximum)
In short: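 Automated high-content imaging of betaIII-tubulin (Alexa Fluor-488) and Hoechst-stained cells gave neurite length, normalized to the DMSO baseline.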

[25] = IUF_NPC1_cytotoxicity_72hr: Cytotoxicity Assessment at 72 hours in the Leibniz Research Institute for Environmental Medicine (IUF) Neural Progenitor Cell Proliferation Assay (NPC1) (AID 2284332; active = hit-call score of the fitted dose curve at least 0.9, where 1 is the maximum;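 also: rising LDH signal means more cytotoxicity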)
In short: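 Membrane-integrity loss is scored from LDH released into the medium, detected as resorufin fluorescence, with activity fitted upward relative to baseline. Test material stays on human fetal-derived progenitor spheres for 72 h.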

[26] = CCTE_Mundy_HCI_iCellGluta_NOG_NeuronCount: CCTE's Neurite Outgrowth Assay in iCellGluta cells for Neuron Count, Mundy Lab (AID 2284340; active = hit-call score of the fitted dose curve at least 0.9, where 1 is the maximum;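 also: cells fixed about 48 h after compound addition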)
In short: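 Neuron count read by automated high-content imaging of Hoechst 33342 and betaIII-tubulin/Alexa Fluor-488 labelling in human iPSC glutamatergic neurons. Activity fitted relative to DMSO.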

[27] = CCTE_Mundy_HCI_iCellGluta_NOG_NeuriteCount: CCTE's Neurite Outgrowth Assay in iCellGluta cells for Neurite Count, Mundy Lab (AID 2284342; active = hit-call score of the fitted dose curve at least 0.9, where 1 is the maximum;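 also: chemical exposure about 48 hours starting 2 hours after plating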)

Measured: AC50

Cn1nc(C(F)(F)F)c(CS(=O)(=O)C2=NOC(C)(C)C2)c1OC(F)F
active: [1] 9.92 µM | [8] 77.1 µM | [11] 31.3 µM | [13] 33.8 µM | [16] 9.95 µM | [17] 42.3 µM | [19] 50.1 µM | [24] 50 µM
inactive: all other assays above

Reference: PubChem BioAssay (EPA / NIEHS)
